# In all, about 1,300 compounds went through this assay and about 30 (2%) were called active. A call without a number means that no potency is given here. Inconclusive results (about 10%) are left out. Calls come from the whole dose curve; as a rule, active = well fitted inhibition curve with a large enough effect; inconclusive = small, poorly fitted or top-dose-only effect; inactive = flat fitted curve, though single readings scatter. The sample as a whole holds a higher share of actives than the screen did.
# Test: qHTS for antagonists of the Thyroid Stimulation Hormone Receptor: Hit Validation in HTRF Activity in a Luteinizing Hormone Receptor Cell Line
# Settings: LHR-expressing cell line, cAMP HTRF, antagonist mode; series mostly up to 58 µM
# From the text: The thyroid-stimulating hormone receptor (TSHR) is a member of the 7 trans-membrane-spanning receptor (7TMR) family of cell surface receptors. TSHR-mediated hyperthyroidism is important in thyroid pathology. The development of small molecule antagonists of TSHR may lead to therapeutic approaches for TSHR-mediated hyperthyroidism caused by constitutively activating mutations or stimulating auto-antibodies associated with Graves' disease. Graves' disease is the leading cause of hyperthyroidism and is caused by autoantibodies that stimulate TSHR (TsAbs) causing thyroid growth and unregulated overproduction of thyroid hormones and existing treatments have liabilities (agranulocytosis). In addition, TSHRs are known to be expressed in multiple extrathyroidal tissues including bone, brain, kidney, testis, fat and cells of the immune system but the role of the TSHR in these tissues is not clear. Therefore, TSHR antagonists/inverse agonists could be used as probes of extrathyroidal TSHR function. Finally, TSHR inverse agonists, which are a subclass of antagonists that inhibit agonist-independent (or basal or constitutive) TSHR signaling, could be used to inhibit TSH-independent signaling in patients with recurrent or metastatic thyroid cancer who are receiving thyroid hormone to suppress TSH.
# In collaboration between scientist from the NCGC and the NIDDK, a miniaturized HTRF high-throughput screen was developed. It's a cell based assay, where an anti cAMP antibody contains a fluorescent cryptate tag (excitation 337 nm; emission 620 nm) and the acceptor is cAMP-d2 (excitation 620 nm; emission 665 nm). When antibody and cAMP-d2 interact and are excited by a 337 nm light, a FRET occurs resulting in emission at 665 nm. The assay is competition between cAMP-d2 and cAMP (from the cell lysate). The homogeneous protocol allows for one step dispense after stimulation that is automation friendly. In order to confirm specificity of the compounds to the TSHR, a confirmatory assay was conducted on a similar family member, the Luteinizing Hormone (LH) receptor, transfected into a HEK 293 cell line, using an orthogonal detection technology to measure cAMP stimulation: antibody-based Homogeneous Time Resolved Fluorescence (HTRF).
# NIH Chemical Genomics Center [NCGC]
# NIH Molecular Libraries Probe Centers Network [MLPCN]
# Assay Provider: Marvin Gershengorn, NIDDK
# Homogeneous Time Resolved Fluorescence (HTRF) cAMP Assay. HEK 293 cells stably transfected with a vector containing the LH receptor and maintained under hygromycin selection were obtained from the laboratory of Dr. Marvin Gershengorn. Compounds were assayed using a HTRF cAMP detection kit (Cisbio) on the LH receptor transfected cell line. Briefly, 750 cells were plated in 2.5 ul/well of complete media (DMEM containing 10 % FCS, and 100 uM RO 20-1724) in 1536 well solid bottom white plates and 23 nl/well compound in DMSO solution or controls was added. Following 30 minute incubation at room temperature, 2.5 ul/well of labeled d2 cAMP and 2.5 ul/well of anti-cAMP antibody (both diluted 1:20 in lysis buffer) were added to each well using a flying reagent dispenser (Aurora Discovery, San Diego) . Plates were measured using the Envision plate reader (PerkinElmer, Boston, MA) with excitation at 330 nm and emissions of 615 nm and 660 nm.
# Potency is the fitted concentration of half-maximal effect.
row,Compound,Potency
1,O=C(Nc1ccccc1)c1nnsc1S(=O)(=O)c1ccc(Cl)cc1,inactive
2,COc1cc2sc3ccc(-c4ccc(CN5CCOCC5)cc4)cc3c(=O)c2cc1OC,inactive
3,O=C1C(Cl)=C(Nc2ccc(O)cc2)C(=O)c2ccccc21,inactive
4,O=C(NCCC1=CCCCC1)C1CCCN(S(=O)(=O)c2ccccc2)C1 (stereo not drawn),inactive
5,CCOC(=O)c1ccc(NC(=O)c2nc(S(=O)(=O)Cc3ccccc3)ncc2Cl)cc1,inactive
6,O=C(Oc1c(Br)cc([N+](=O)[O-])cc1Br)c1cccnc1,inactive
7,CCOc1ccc2nc(SC3CC(=O)N(c4ccccc4)C3=O)sc2c1 (stereo not drawn),inactive
8,O=C(Nc1ccc(Cl)c(Cl)c1)Nc1ccccc1O,inactive
9,O=C(Nc1ncc(S(=O)(=O)c2ccc([N+](=O)[O-])cc2)s1)c1cccc2ccccc12,inactive
10,O=C1NC(=S)S/C1=C\c1ccc2ccccc2c1,inactive
11,CC(C)Cn1c(-c2csc3c2CCCC3)n[nH]c1=S,inactive
12,CCS(=O)(=O)c1ncc(Cl)c(C(=O)Nc2ccc(S(=O)(=O)N(C)c3ccccc3)cc2)n1,42.6 µM (active)
13,CCCCNC(=O)c1sc(=S)n2c1[nH]c(=O)c1ccccc12,inactive
14,CCn1c(=NC(=O)CSC(C)=O)sc2cc(OC)ccc21,inactive
15,COc1ccc(CCNC2=C(Cl)C(=O)N(CCc3ccc(OC)c(OC)c3)C2=O)cc1OC,37.9 µM (active)
16,N#Cc1c(Cl)nsc1NC(=O)c1ccccc1,inactive
17,O=[N+]([O-])c1ccc(Sc2cccc[n+]2[O-])c2nonc12,23.9 µM (active)
18,O=C(CN1C(=O)NC2(CCCCCC2)C1=O)N1CCC(Cc2ccccc2)CC1,inactive
19,Clc1ccccc1CN(Cc1ccccc1)c1ncnc2nc[nH]c12,inactive
20,O=C(NC(Nc1nc2ccc([N+](=O)[O-])cc2s1)(C(F)(F)F)C(F)(F)F)c1cccnc1,inactive
21,COc1ccc(CCNc2ncnc3c2[nH]c2cc(OC)c(OC)cc23)cc1OC,inactive
22,CCCCNc1c(-c2cccc(-c3ccc(OC)cc3)c2)nc2ccc(C)cn12,inactive
23,O=C(OCCc1cc2ccccc2c(=O)o1)c1ccccc1C(F)(F)F,inactive
24,COC(=O)c1ccc(-c2noc(CN(C)CCC3CCCCO3)n2)cc1 (stereo not drawn),inactive
25,Cc1onc(-c2ccccc2Cl)c1C(=O)NC(=S)Nc1ccc(C(C)C)cc1,inactive

row,Compound,Potency
1,CC(Sc1nn(-c2ccc(F)cc2)c(=S)s1)C(=O)c1c(N)n(C)c(=O)n(C)c1=O (stereo not drawn),inactive
2,COc1ccc(CC(=O)Nc2cccc(-c3nnc(-c4cccc(C)c4)o3)c2)cc1OC,21.3 µM (active)
3,COc1cc(/C=N/OCC(=O)NC23CC4CC(CC(C4)C2)C3)ccc1OCc1ccccc1,inactive
4,COC(=O)c1ccc(CN2C(=O)NC(Cc3c[nH]c4ccccc34)C2=O)cc1 (stereo not drawn),inactive
5,CCOC(=O)Cc1csc(NC(=O)COc2ccc(N(C)S(=O)(=O)c3cccs3)cc2)n1,inactive
6,O=C(Nc1cccc(Cl)c1)Nc1ccc(Br)cc1F,inactive
7,CCCCOc1ncnc2c1[nH]c1ccccc12,inactive
8,COc1ccc(NS(=O)(=O)c2cc(-c3cnc(C4CC4)o3)ccc2C)cc1,inactive
9,C1=C(CCNc2ncnc3c2[nH]c2ccccc23)CCCC1,inactive
10,COC(=O)CCN(Cc1cc(OC)ccc1OC)S(=O)(=O)c1ccccc1Br,inactive
11,Cc1ccccc1NC1c2ccccc2C(=O)N1Cc1ccco1 (stereo not drawn),inactive
12,CCCCCCOc1ccc(NC(=O)CC2C(=O)N(CC)C(=S)N2Cc2ccco2)cc1 (stereo not drawn),inactive
13,CCOC(=O)c1sc(NC(=O)CSc2n[nH]c(-c3ccncc3)n2)c(C#N)c1C,inactive
14,COc1ccc(CN(C)C(=O)COC(=O)c2ccc(-c3ccccc3)cc2)c(OC)c1OC,inactive
15,CCOc1cc(C(=S)N2CCOCC2)ccc1OC(=O)c1ccccc1,inactive
16,CC(C)C[C@H](N)c1nnc(S(=O)(=O)Cc2ccc(F)cc2)o1,inactive
17,Cc1cccc(CSCCNC(=O)c2ccc(N(C)S(=O)(=O)c3ccccc3)cc2)c1,inactive
18,CCCSc1nsc(NC(=O)Nc2ccc(F)cc2F)n1,inactive
19,O=C(Nc1ncc(S(=O)(=O)c2ccc([N+](=O)[O-])cc2)s1)c1ccc2ccccc2c1,inactive
20,CN(C)c1ccc(NC(=S)c2ccc3ccccc3n2)cc1,inactive
21,COc1ccc(CNC(=O)C(c2ccco2)N(C(=O)c2snc(C(N)=O)c2N)c2cccc(OC)c2)cc1 (stereo not drawn),13.5 µM (active)
22,N=c1oc2ccccc2cc1C(=O)NC1CCCCCC1,inactive
23,Cc1cccc(OCC(=O)Nc2nc3ccc([N+](=O)[O-])cc3s2)c1C,inactive
24,O=C(Nc1ncc(S(=O)(=O)c2ccc([N+](=O)[O-])cc2)s1)c1ccccc1F,inactive
25,Cc1cccc(NC(=O)c2ccc(Cl)c(S(=O)(=O)N3CCc4ccccc43)c2)n1,inactive

row,Compound,Potency
1,O=C(Nc1ccccc1Cl)/C(Cl)=C(\Cl)S(=O)c1ccccc1 (stereo not drawn),inactive
2,COc1cc(C(C)=O)ccc1OCC(=O)Nc1ccc(Cl)c(S(=O)(=O)N2CCOCC2)c1,inactive
3,CCn1c(Cl)c(C=O)s/c1=N\S(=O)(=O)c1ccccc1,37.9 µM (active)
4,CC(Sc1nnc(-c2cccs2)n1Cc1ccccc1)C(=O)NCc1ccc2c(c1)OCO2 (stereo not drawn),inactive
5,O=C(Nc1cc(S(=O)(=O)N2CCCCC2)ccc1Cl)c1ccccc1NS(=O)(=O)c1ccc(F)cc1,inactive
6,COc1ccccc1N1CCN(c2nc(C)nc3c2oc2ccccc23)CC1,inactive
7,O=S(=O)(Nc1cccnc1)c1ccc(C2CCCCC2)cc1,inactive
8,O=C(Nc1ccc(SC(F)F)cc1)c1ccc2c(=O)n3c(nc2c1)CCC3,inactive
9,CCSc1nsc(NC(=O)Nc2cccc(OC)c2)n1,inactive
10,O=C(CSc1ccc(F)cc1)N1CCC(c2nc3ccccc3s2)CC1,inactive
11,O=Cc1c[nH]c2ccc(C(=O)c3ccccc3)cc12,inactive
12,COc1ccc(/C=N/n2c(SC)nnc(C(C)(C)C)c2=O)cc1,inactive
13,Cn1c(=O)c(C(=O)NNC(=O)c2cccc(Cl)c2)c(O)c2ccccc21,inactive
14,O=C(Nc1ccc(Cl)c(S(=O)(=O)N2CCOCC2)c1)c1ccc(OCC2CCCO2)cc1 (stereo not drawn),37.9 µM (active)
15,CCc1ccccc1NC(=O)CN1CCN(C(=O)CNC(=O)Cc2cccc3ccccc23)CC1,inactive
16,CCCCCCSc1ccc(-c2nc3ccc(Cl)cn3c2NCCCC)cc1OC,inactive
17,CCOC(=O)c1c(NC(NC(=O)C(C)C)C(Cl)(Cl)Cl)sc2c1CCC2 (stereo not drawn),inactive
18,CC1CCc2nc(NC(=O)CSc3nc4ccccc4o3)sc2C1 (stereo not drawn),inactive
19,COc1ccc(-c2cc(-c3nc4ccccn4c3NCc3ccccc3)ccc2OC)cc1,9.53 µM (active)
20,COC(=O)c1ccc(C2N=C(c3cccs3)CC(c3ccccc3O)N2)cc1 (stereo not drawn),inactive
21,CCCCCCSc1nsc(NC(C)=O)n1,inactive
22,Brc1ccc(CNc2ccc3ncccc3c2)cc1,inactive
23,O=c1c(Sc2ccccc2)c(C(F)(F)F)[nH]n1-c1ccccc1,inactive
24,COc1ccc(CNC(=O)C(C)OC(=O)c2cccs2)cc1 (stereo not drawn),inactive
25,CC(=O)Oc1c(I)cc(I)cc1C(=O)Nc1ccc(Cl)cc1,inactive

row,Compound,Potency
1,CC(C)c1ccc(/C=C/C(=O)NCCC2=CCCCC2)cc1,inactive
2,CC1CC1C(=O)N1CCN(S(=O)(=O)c2cc(C(F)(F)F)cc(C(F)(F)F)c2)CC1 (stereo not drawn),inactive
3,OCCSc1nnc(Nc2ccccc2)s1,inactive
4,CCN(CC)c1ccc2nc3ccccc3[n+](CC)c2c1,30.1 µM (active)
5,Cc1ccc(NC(=O)c2nc(S(=O)(=O)Cc3ccccc3C)ncc2Cl)cc1C,inactive
6,Cc1cc(C(=O)CCl)c(C)n1CCc1ccccc1,inactive
7,O=C(O)c1ccc(Cl)cc1Nc1nc2cc(Cl)ccc2o1,inactive
8,O=C1C=CC(=O)N1CCCCCCN1C(=O)C=CC1=O,33.8 µM (active)
9,COc1ccc(Cc2nc(C(=O)Nc3ccc(Cl)cc3)cs2)cc1,inactive
10,COc1ccc(S(=O)(=O)Nc2ccccc2C(=O)Nc2nc(-c3ccc(F)cc3)cs2)cc1OC,inactive
11,O=S(=O)(Nc1ccc2cn[nH]c2c1)c1cc(Br)ccc1Br,inactive
12,CN(C)S(=O)(=O)c1cccc(-c2nnc(SCc3ccc4c(c3)OCCO4)o2)c1,inactive
13,COc1ccc(NC(=O)/C(Cl)=C(/Cl)S(=O)Cc2ccccc2Cl)cn1 (stereo not drawn),37.9 µM (active)
14,Cc1ccc(C(=O)C2=C(O)C(=O)N(c3ncccn3)C2c2ccccc2F)o1 (stereo not drawn),inactive
15,CCOc1cc(N2CCOCC2)c(OCC)cc1NC(=O)c1cc(S(=O)(=O)N2CCOCC2)ccc1C,inactive
16,COc1ccc(CNC(=O)Cn2nc(Cc3cccnc3)c3ccccc3c2=O)cc1,inactive
17,CSc1nsc(NC(=O)OCc2ccc(Cl)cc2)n1,inactive
18,CC(C)(C)OC(=O)NCCCCCc1cn([C@@H](CO)C(=O)NCCCCCCCCCCC(=O)N2CCN(C(=O)OC(C)(C)C)CC2)nn1,37.9 µM (active)
19,Cc1ccc(S(=O)(=O)Nc2ccccc2N2CCCCC2)cc1,inactive
20,O=[N+]([O-])c1c(Nc2cccc(O)c2)cc(Cl)c2nonc12,30.1 µM (active)
21,COc1ccccc1C1CCN(c2cc(O)ccc2[N+](=O)[O-])CC1,inactive
22,Cc1cccc(/C=C/C(=O)c2cc(Br)ccc(=O)c2O)c1,inactive
23,COc1cc([N+](=O)[O-])cc(/C=C2/SC(=S)N(Cc3ccccc3)C2=O)c1O,inactive
